Source: PubChem
This is one part of a sample in which hits are shown more often than they occur.
KDM5B inhibitor – KDM5B demethylase inhibition. Q9UGL1. KDM5B demethylase, FDH-coupled NADH fluorescence (FDH is formaldehyde dehydrogenase). Potency, µM (series often up to 57.7 µM), most hits filed as inhibitors. 2.6% of 220,000 active. AID 1347165; active = well fitted inhibition curve with a large enough effect; note: 0% is about no effect; nearly all actives have a fitted effect of over 70% in size
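Inhibition is measured as reduced NADH fluorescence generation from FDH coupling to formaldehyde release. Truncated KDM5BΔAP at 200 nM final acts on H3K4me3 peptide (12.5 µM in substrate mix) in pH 7.5 HEPES buffer with Tween-20, 30 min, room temperature.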
Starred values were filed as active, the others as inactive; i = inactive. Potency is the fitted concentration of half-maximal effect.

SMILES	KDM5B inhibitor
Cc1ccc(-c2nnn3c2nc(NCc2ccc4c(c2)OCO4)c2ccccc23)cc1	i
O=C(CCc1nnn2c1CN(C(=O)COc1ccc(F)cc1)CC2)N1CCCC1	i
O=C(Nc1cccc(C(F)(F)F)c1)c1cnc2c(c1)N(Cc1ccccc1)CCC2	7.1µM*
O=C1c2cnc(-c3ccccc3)nc2OCCN1c1cccc(C(F)(F)F)c1	i
O=C(CSc1ncc(-c2ccc(F)cc2)o1)Nc1cc(F)ccc1F	i
COc1ccc(Oc2coc3cc(OC(C)C(=O)OC(C)C)ccc3c2=O)cc1 (stereo not given)	i
Cc1oc2cc(OCC(=O)Nc3ccc(F)cc3F)ccc2c(=O)c1Oc1ccccc1	i
Oc1c(Cl)cccc1C=Nc1cc(C(F)(F)F)ccc1Oc1ccc(Cl)cc1	i
COC1CN(c2cccc(F)c2)C12CCN(C(=O)NC1CCCCC1)CC2 (stereo not given)	i
Cc1ccc(-c2ncc(C(=O)N(C)Cc3nc(CC(C)C)no3)c(=O)[nH]2)cc1	i
COc1cc(OC)c(CNC(=O)c2c(C)noc2-c2ccc(OC(F)(F)F)cc2)c(OC)c1	i
Cc1cccc(C(=O)NC(c2cccnc2)c2ccc(C)c(C)c2)c1 (stereo not given)	i
CC(C)CC(=O)Nc1ccccc1	i
COc1ccc(CN2C[C@H]3CN(Cc4c[nH]c5ccccc45)CCN3C2=O)cc1	i
O=C(O)Cc1ccc2nc[nH]c2c1	i
CCCn1c(=O)n(CC(=O)Nc2ccccc2OCC)c(=O)c2c1nc(C)n2CCOC	i
COC(=O)[C@H](Cc1ccc(OC)cc1)NC(=O)[C@H]1CN(S(=O)(=O)c2ccccc2)CCN1C(=O)c1cccs1	i
O=C(/C=C/c1ccc(F)cc1)NCCCCc1ccccc1	i
O=C(Nc1ccccc1C(=O)NCc1ccccc1)c1ccccn1	i
O=C(CC(=O)c1ccc(Cl)cc1)c1ccc(Cl)cc1	i
CCOc1ccc(O)c(C=NC2CCCC2)c1	i
COC1CCN(C(=O)c2cnc3c(c2)N(Cc2ccccc2)CCC3)CC1	40µM*
CC(Sc1nnc(-c2cccs2)n1C1CC1)C(=O)NC(C)(C)C (stereo not given)	i
COC(=O)c1ccccc1NC(=O)O[C@@H]1CO[C@H]2[C@@H]1OC[C@@H]2Nc1nccc(-c2ccc3c(c2)OCO3)n1	28µM*
CNc1ncc(C(=O)N2CCCC(CCc3ccc(F)cc3)C2)cn1 (stereo not given)	20µM*
SMILES	KDM5B inhibitor
CCCc1cc(=O)oc2c(C)c(OC/C=C(\C)CCC=C(C)C)ccc12	i
COC(=O)c1c(NC(C)=O)c2cc(NC(C)CC(C)(C)O)cnc2n1CCC(C)C (stereo not given)	20µM*
Cn1cc(CN2CCC3(CC2)COc2ccccc2C(=O)N3)cn1	i
CCOC(=O)C1CCN(c2nc3ccccc3n3c(=O)n(CC(=O)Nc4ccccc4C#N)nc23)CC1	i
COc1cccc(-c2ncc3c(n2)OCCN(Cc2ccccc2)C3=O)c1	35µM*
Cc1cc(N2CCN(S(=O)(=O)c3ccccc3F)CC2)nc(C(C)C)n1	i
CNC(=O)N1CCC(C2CCN(C(=O)c3ccc(Cl)s3)C2)CC1 (stereo not given)	i
CN1CCN(Cc2cc(=O)oc3cc(-c4ccccc4)c(O)cc23)CC1	i
CCCCc1ccc(NC(=S)NCCCOC(C)C)cc1	i
Cc1nn2c(c1-c1ccccc1C(C)C)N([S+](=O)([O-])c1ccc(C(C)C)cc1)CCC2	i
COc1ccc2cc(C(=O)N3CCN(c4cccc(C)c4C)CC3)c(C)nc2c1	i
CCCCn1c(=O)[nH]c(=O)c2c1nc(CSc1nnnn1C1CC1)n2C	i
CC(C)NC(=O)c1nc(-c2ccc(Cl)cc2Cl)c2cnccn12	79µM*
Cc1noc(C)c1Cn1cc2c3c(cccc31)[C@H](CC(C)C)N[C@H](C(=O)NCC1CC1)C2	32µM*
CC(=O)c1cccc(NC(=O)c2ccccc2SC(C)C)c1	i
O=C(NCc1ccc(OC(F)F)cc1)C1CCN(S(=O)(=O)c2cccnc2)CC1	i
COc1ccc(CCCN2C(=O)O[C@@H]3CN(c4nc(C)cc(C)n4)C[C@@H]32)cc1	i
Cc1c(NC(=O)C(C)C)cccc1-c1nc2cc(Cl)ccc2o1	i
O=C(Cc1c[nH]c2ccccc12)N[C@H](Cc1ccccn1)C1CC(O)C1 (stereo not given in full)	i
COCC(=O)N1CCc2nc(C)nc(-c3ccc(OC)cc3)c2C1	32µM*
Cc1cccc(/C=C/c2ccc3c([N+](=O)[O-])cccc3n2)c1	i
COc1ccc2[nH]c(CO)cc2c1	i
Cc1nc(SCC(=O)NC23CC4CC(CC(C4)C2)C3)n(C2CC2)c1C	i
O=C(NCc1cccs1)c1ccc(CSc2nc3ccncc3n2Cc2ccccc2)cc1	i
CC(C)C(CNC(=O)C1CCN(c2nc3ccccc3o2)CC1)N(C)C (stereo not given)	i
